Measured values reported in the supplement of paper PMC7801607.

Tested on: Plasmodium berghei ANKA liver stage in HepG2-A16-CD81
Test: % inhibition of liver stage parasite viability (luciferase); higher = more inhibition
Details: 5 µM; 48 h
Procedure: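 Single-concentration screen of the MMV Pandemic Response Box. P. falciparum NF54 asexual blood stages: pLDH assay, 72 h at 37 °C, 2 and 20 µM, n=2. Stage IV/V gametocytes (NF54): luciferase reporter (NF54-Pfs16-GFP-Luc, 48 h), ATP bioluminescence (24 h) and PrestoBlue (48 h) at 1 and 5 µM, n=1. P. berghei liver stage (luciferase in HepG2-A16-CD81, 48 h post infection) at 5 µM, n=4. All normalised to DMSO and kill controls as % inhibition.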

Compound	% inhibition of liver stage parasite viability [%]
Cc1ccc(N2CCC(CCOc3ccc(S(C)(=O)=O)cc3)CC2)nn1	17.8
N[C@@H]1CN(c2c(F)cc3c(=O)c(C(=O)O)cn([C@@H]4C[C@@H]4F)c3c2Cl)CC12CC2	-19.2
O=C(NCc1ccc(F)cc1)c1c(O)c2ncccc2[nH]c1=O	14
O=C(Nc1nnc(-c2ccccc2)o1)c1ccc(F)cc1	53.8
O=C(c1ccc(F)cc1)N1CCN2C(=O)c3ccccc3C12c1ccccc1 (stereo not given)	26
O=C(NNC(=S)Nc1ccc(Cl)cc1)c1ccncc1	5.18
NC(=O)C(c1ccccc1)(c1ccccc1)[C@H]1CCCN(CCc2ccc3c(c2)CCO3)C1	48.5
N#Cc1c(F)c(Cl)c(NCc2ccccc2)c(C#N)c1F	22.3
CCc1ccccc1OCCN1CCCCCC1	17.2
CC1CCc2c(N3CCC(O)CC3)c(F)cc3c(=O)c(C(=O)O)cn1c23 (stereo not given)	17.1
CCc1nc(N)nc(N)c1C#CC(C)c1cc(OC)cc(-c2ccncc2)c1 (stereo not given)	70.2
CC1(C)[C@H](C(=O)O)N2C(=O)C[C@H]2S1(=O)=O	20.3
Cc1cc(-c2ccccc2)c(C(=O)C(=O)Nc2ccc(N3CCN(c4ncc(F)cn4)CC3)cc2)n1C	58.8
O=c1nc(N2CCN(CC3CCCCC3)CC2)sc2c([N+](=O)[O-])cc(C(F)(F)F)cc12	33.1
COc1ccc(C)cc1NC(=O)c1ccc(S(=O)(=O)N2CCCCC2)cc1	30
C=C(C)[C@@H]1CC[C@]2(C(=O)O)CC[C@]3(C)[C@H](CC[C@@H]4[C@@]5(C)CC[C@H](O)C(C)(C)[C@@H]5CC[C@]43C)[C@@H]12	57
O=C(O)CSc1cc(NS(=O)(=O)c2cccc3cccnc23)c2ccccc2c1O	35.4
CC(C)(C)NC(=O)[C@@H]1CN(Cc2cnc3occc3c2)CCN1C[C@@H](O)C[C@@H](Cc1ccccc1)C(=O)N[C@H]1c2ccccc2C[C@H]1O	36
CC(=O)N1CCN(c2ccc(OCC3COC(Cn4ccnc4)(c4ccc(Cl)cc4Cl)O3)cc2)CC1 (stereo not given)	16.4
N[C@H](CCC(=O)N[C@@H](Cc1c[nH]c2ccccc12)C(=O)O)C(=O)O	21.3

Compound	% inhibition of liver stage parasite viability [%]
OB1OCc2cc(Cl)ccc21	23.6
CC(C)Oc1ccc(-c2nc(-c3cccc4c3CC[C@@H]4NCCO)no2)cc1C#N	21.6
Nc1nnnn1CCOc1c2[nH]c3ccc(Cl)cc3c2cc2c1[nH]c1ccc(Cl)cc12	24.1
C[C@H](c1cccc2ccccc12)N(C)Cc1ccccc1	19.1
CCN(CC)S(=O)(=O)c1ccc(Cl)c(C(=O)Nc2sc3c(c2C#N)CCCC3)c1	69.2
C[C@@H](NC(=O)c1ccccc1-c1ccccc1)B(O)O	19.8
CNc1nc(=O)[nH]cc1F	18.4
Nc1cnn(C2OC(CO)C(O)C2O)c(=O)n1 (stereo not given)	-44.9
Cc1cc(CCOc2c(C)cc(-c3nnn(C)n3)cc2C)on1	33.8
Cc1[nH]c2ccccc2c1CCNCc1ccc(/C=C/C(=O)NO)cc1	72.8
Oc1cc(-c2cccc3ccccc23)[nH]n1	45.4
CN(C)c1[nH]c(=O)ncc1F	26.1
Clc1ccc(COC(Cn2ccnc2)c2ccc(Cl)cc2Cl)c(Cl)c1 (stereo not given)	33.2
Cc1cc(NS(=O)(=O)c2ccc(-c3ccc(F)cc3F)cc2)no1	43.5
CC1=C(/C=C/C(C)=C/C=C/C(C)=C/C(=O)Nc2ccc(O)cc2)C(C)(C)CCC1	13.4
CCc1c(OCC2CCC2)c2cc(F)ccc2[nH]c1=O	12.7
CC(C)Oc1ccc(-n2cnc3cc(/C=C\c4ccc(C(C)(C)O)cc4)ccc32)cc1	20.4
CC1(C)Cc2c(C#N)c(SCCc3ccccc3)nc(N3CCOCC3)c2CO1	18.8
Fc1ccc(-n2cc(Cn3c(-c4cccc(F)c4)nc4ccccc43)nn2)cc1	6.9
COC(=O)Nc1nc2cc(S(=O)c3ccccc3)ccc2[nH]1 (stereo not given)	9.84
